This note sets out measurements from PubChem BioAssay.

By inhibition is commonly meant the drop in the measured response relative to a control, in per cent.

The target of test [1] is Solute carrier family 12 member 5 (Homo sapiens) (UniProt Q9H2X9). Briefly: retest of KCC2 transport modulators without sodium – cell-based, HEK293 KCC2, thallium flux, secondary assay, confirmation (AID 1713;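 active means thallium flux slope above the same plate's solvent-only control mean plus 3 SD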). The conditions noted are these: FluoZin2 fluorescence, at 10 µM, stronger effect = higher value.
A further test is described as follows: PubChem AID 1714.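 Further: raw slope of fluorescence over initial fluorescence between 10 and 20 s after thallium.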 The conditions noted are these: HEK293-KCC2 + bumetanide/ouabain, thallium flux FluoZin2; at 10 µM; stronger effect = higher value.
In test [2] the target is Solute carrier family 12 member 5 (Homo sapiens) (UniProt Q9H2X9). Briefly: retest of KCC2 transport modulation, ouabain-free – cell-based, HEK293 KCC2, thallium flux, FluoZin2, secondary assay 2, confirmation (AID 1715;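 active means thallium flux slope more than 3 SD above or below the plate's solvent-only control mean, mostly below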;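 further: raw slope with 0.1% DMSO as baseline and bumetanide as block control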). Conditions: HEK293-KCC2, thallium flux FluoZin2 fluorescence; at 10 µM; actives lie on both sides; F/F0 rise rate, 10–20 s post-thallium.
A short description of test [3]: compound effects on native HEK Tl+ uptake – HEK cells, counterscreen 1, counter-screen for KCC2 modulator project, confirmation (AID 1716;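 active means thallium flux rate significantly above the same plate's solvent-only control wells, beyond their mean plus 3 SD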). The conditions noted are these: HEK293 parental cells, thallium flux FluoZin2, ouabain; at 10 µM; baseline-ratio fluorescence slope, 10–20 s after thallium. A general note: The purpose of a counterscreen is to sort out artefacts and off-target activity.

Test [4] has as its target Solute carrier family 12 member 5 (Homo sapiens) (UniProt Q9H2X9). As to the kind of experiment: modulation of KCC2 thallium flux in HEK cells – cell-based, ouabain, retest, confirmation (AID 1717;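 active means thallium flux slope beyond 3 SD from same-plate DMSO control mean in most replicates, usually higher, sometimes lower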;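 further: slope of initial-normalized fluorescence between seconds 10 and 20 after thallium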). The conditions noted are these: HEK293-KCC2, thallium flux FluoZin2 fluorescence, at 10 µM, bidirectional: low = inhibitor, high = activator.
A short description of test [5]: native HEK Tl+ uptake effects, second counter-screen – HEK cells, counterscreen 2, counter-screen for KCC2 modulator project, confirmation (AID 1718;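 active means thallium flux slope above the same plate's solvent-control mean plus 3 SD in both duplicate wells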;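 further: run without ouabain in cells lacking the KCC2 cotransporter; slope of fluorescence scaled to its starting value between 10 and 20 s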). Conditions: HEK293 parental, thallium flux FluoZin-2 fluorescence slope; at 10 µM.
Test [6] in a line: inhibitors of TNFa-induced NFkB p65 translocation, primary screen, imaging, HUVEC, MLSMR starter and 10KST1 sets (AID 438;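 active means inhibition above 20% together with a positive visual image hit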;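 further: compound added about 3h40 before a 20 min TNFalpha stimulation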;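 on inhibition: signal is the nuclear over cytoplasmic p65 intensity ratio per well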). Conditions: HUVEC TNFa-induced p65 nuclear translocation; cell count: measured here: nuclei count (cytotoxicity indicator), at 2.08 µM; inhibition: at 2 µM, stronger effect = higher value, 0% TNFa-plus-vehicle, 100% no-TNFa wells.
The nature of test [7]: reduction of polyQ htt aggregates in cells – imaging, exon1htt(103Q)mCFP cells, high-content imaging, primary screen (AID 483;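 active means visual image review flags a hit and inhibition of aggregation exceeds 20%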;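 further: compound exposure lasted 3 days before fixation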;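 on nuclei count: percent of the per-plate median nuclei count of sample wells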). Conditions: exon1htt(103Q)mCFP cell line, aggregate imaging, at 2 µM; inhibition of aggregation: stronger effect = higher value; nuclei count: measured here: cell count, toxicity.
The nature of test [8]: endothelial E-selectin expression blockers – imaging, HUVEC, immunofluorescence, MLSMR starter and 10KST1 sets, primary screen (AID 487;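 active means visually confirmed hit in the image check and inhibition above 20%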;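 on inhibition: signal is fraction of cell area covered by stained E-selectin grains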;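 on nuclei count: 100% = median nuclei count of all wells on the same plate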). The conditions noted are these: HUVEC TNFalpha-induced E-selectin immunofluorescence imaging, at 2 µM; inhibition: stronger effect = higher value; nuclei count: measured here: cell number, toxicity.
Test [9] is described as follows: Primary imaging screen for DUSP6 inhibitors that restore phospho-Erk in transfected HeLa cells, chemical complementation (AID 609;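 active means compounds giving at least 50% inhibition in the cell-based MKP-3 phosphatase rescue imaging test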;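 on inhibition: phospho-Erk level distribution per well compared with pooled transfected vehicle control wells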). Conditions: HeLa MKP-3 transfected, phospho-Erk imaging KS statistic, at 10 µM, cells stimulated with TPA for 15 min.
In test [10] the target is Dual specificity protein phosphatase 6 (Homo sapiens) (UniProt Q16828). Described as above. Conditions: HeLa MKP-3 transfected, phospho-Erk imaging KS statistic; at 10 µM; stronger effect = higher value; cells stimulated with TPA for 15 min.
Test [11] deals with Voltage-gated potassium channel subunit beta-2 (Rattus norvegicus) (UniProt P62483). As to the kind of experiment: inhibitors of rat Kvbeta2 reductase activity – biochemical, NADPH fluorescence, primary screen (AID 622;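 active means fluorescence slope higher than the sample average by over 3 SD, cut at about -0.22 in these data, passing the limit was not always enough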;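 further: slope of raw intensity against log time taken from 70 to 1610 s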). The conditions noted are these: recombinant KvBeta, 4-cyanobenzaldehyde reduction, at 10 µM, stronger effect = higher value.
The target is the same in test [12]. Briefly: enhancers of rat Kvbeta2 NADPH turnover – biochemical, NADPH fluorescence, primary screen (AID 623;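 active means NADPH fluorescence slope more negative than the mean of all samples by about 3 SD, 99.7% confidence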;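 further: fluorescence intensity change per second fitted from 20 to 320 s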). The conditions noted are these: Recombinant KvBeta, NADPH fluorescence decrease slope, 10 min; at 10 µM; stronger effect = lower value.
The target of test [13] is Muscarinic acetylcholine receptor M4 (Homo sapiens) (UniProt P08173). As to the kind of experiment: M4-linked GIRK flux change, two-sided – cell-based, HEK293 M4/GIRK, thallium flux, BTC-AM, M4 allosteric agonist project, primary screen (AID 625;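 active means fluorescence slope after compound addition differing from the mean of all tested samples at 99.7% confidence, mostly higher but some lower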;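 further: thallium influx through GIRK channels coupled to M4 in HEK293 cells with BTC-AM dye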). The conditions noted are these: at 10 µM, actives lie on both sides.
A short description of test [14]: inhibitors of larval lipid processing in zebrafish, primary screen, whole organism, PED6 fluorescence, gall bladder and intestine (AID 686;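 active means a full or partial loss of lipid-probe fluorescence in the fish gall bladder, intestine or both, judged by eye; inactive means no fluorescence loss, or compound toxic to the fish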;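 further: larvae 5 to 7 days old with five fish per well; signal comes from phospholipase A2 cleavage of quenched PED6 carried via bile; overnight exposure to compound and PED6 before scoring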). Conditions: Zebrafish larvae PED6 lipid processing, fluorescence scoring; screened at 20 µM (by protocol).
Test [15] can be described thus: loss of swimming-algae plug formation – whole organism, Chlamydomonas reinhardtii, WT vs cilia-less mutant, absorbance, 96-well, primary screen (AID 463189;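 active means inhibition at or above 50% relative to wild type and mutant plate controls; inactive means inhibition below 50%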;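 further: 0% = wild type cc124 cells in DMSO and 100% = ciliumless bld1 mutant cells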). The conditions noted are these: Chlamydomonas reinhardtii gravitaxis, OD600 absorbance, 2 days; at 10 µM; stronger effect = higher value.
The nature of test [16]: blockers of RIG-like receptor reporter activation – cell-based, Sendai virus stimulus, luciferase, 10K MLSCN set, TLR/RLR signaling modifier project, primary screen (AID 602276;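 active means inhibition at or above 50% at 10 µM; inactive means inhibition below 50%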;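 further: firefly luciferase from ISG56 promoter only with Renilla not read in this screen; 0% = Sendai virus plus DMSO and 100% = medium plus DMSO without virus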). The conditions noted are these: HEK293 RL24 IRF3 luciferase reporter, at 10 µM, stronger effect = higher value. (In general: In a reporter assay the amount or activity of a reporter protein is the signal.)
Test [17] can be described thus: TLR3 IRF3 reporter activation blockers – cell-based, poly I:C stimulus, luciferase, 10K MLSCN set, primary screen (AID 602277;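 active means inhibition of the reporter signal at or above 50%; inactive means inhibition below 50%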). Conditions: HEK293-TLR3 RL24 IRF3 luciferase reporter, at 10 µM, stronger effect = higher value.

The other results are listed elsewhere or left out. Results filed as inconclusive are left out. Active and inactive are the calls of the source.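 How the source made its calls, unless noted: active means thallium entry rate above the same plate's blocked-transporter control wells by more than 3 SD; inconclusive means the two repeat wells disagree; inactive means the rest.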

Chain of Solute carrier family 12 member 5 (Homo sapiens) (Q9H2X9 whole entry, looked up): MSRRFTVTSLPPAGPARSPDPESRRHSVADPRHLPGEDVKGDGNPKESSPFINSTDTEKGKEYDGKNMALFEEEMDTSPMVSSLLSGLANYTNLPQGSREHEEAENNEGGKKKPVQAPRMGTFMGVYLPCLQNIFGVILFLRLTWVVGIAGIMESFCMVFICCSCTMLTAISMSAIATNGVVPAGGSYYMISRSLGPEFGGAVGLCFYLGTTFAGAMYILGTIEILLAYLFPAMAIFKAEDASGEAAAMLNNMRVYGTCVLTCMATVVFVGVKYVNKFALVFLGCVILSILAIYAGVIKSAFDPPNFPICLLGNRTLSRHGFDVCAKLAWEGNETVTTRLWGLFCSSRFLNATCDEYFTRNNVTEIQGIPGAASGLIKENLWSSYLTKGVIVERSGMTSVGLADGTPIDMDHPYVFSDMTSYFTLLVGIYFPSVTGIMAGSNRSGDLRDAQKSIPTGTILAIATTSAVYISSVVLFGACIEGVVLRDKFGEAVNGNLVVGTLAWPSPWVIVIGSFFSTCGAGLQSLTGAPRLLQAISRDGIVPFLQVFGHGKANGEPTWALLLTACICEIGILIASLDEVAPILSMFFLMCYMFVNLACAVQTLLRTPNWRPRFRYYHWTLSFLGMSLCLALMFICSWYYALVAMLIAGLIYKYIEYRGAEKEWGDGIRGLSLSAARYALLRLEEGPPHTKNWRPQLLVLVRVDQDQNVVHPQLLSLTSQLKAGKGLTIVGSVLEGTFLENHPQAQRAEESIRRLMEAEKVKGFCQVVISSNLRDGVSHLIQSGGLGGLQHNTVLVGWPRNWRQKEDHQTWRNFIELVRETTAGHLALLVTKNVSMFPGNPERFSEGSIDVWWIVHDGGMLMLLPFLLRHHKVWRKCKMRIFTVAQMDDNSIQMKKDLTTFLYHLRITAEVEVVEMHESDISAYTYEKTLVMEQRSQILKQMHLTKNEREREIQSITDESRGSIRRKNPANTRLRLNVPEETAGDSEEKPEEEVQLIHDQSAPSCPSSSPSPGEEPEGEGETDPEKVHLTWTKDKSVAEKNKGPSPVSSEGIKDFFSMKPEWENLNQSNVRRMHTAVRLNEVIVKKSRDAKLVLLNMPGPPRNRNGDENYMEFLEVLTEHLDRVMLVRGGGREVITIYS
Chain of Voltage-gated potassium channel subunit beta-2 (Rattus norvegicus) (P62483 whole entry, looked up): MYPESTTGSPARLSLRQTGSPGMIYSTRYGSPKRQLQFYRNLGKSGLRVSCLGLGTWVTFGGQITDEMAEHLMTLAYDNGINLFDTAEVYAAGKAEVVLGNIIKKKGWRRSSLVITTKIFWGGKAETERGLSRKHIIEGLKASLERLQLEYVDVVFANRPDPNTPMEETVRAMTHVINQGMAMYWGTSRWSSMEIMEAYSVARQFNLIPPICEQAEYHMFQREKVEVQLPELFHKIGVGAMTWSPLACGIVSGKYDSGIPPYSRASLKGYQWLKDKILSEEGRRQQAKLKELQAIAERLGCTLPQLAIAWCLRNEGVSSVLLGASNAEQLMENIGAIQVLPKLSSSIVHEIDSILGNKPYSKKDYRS
Chain of Muscarinic acetylcholine receptor M4 (Homo sapiens) (P08173 whole entry, looked up): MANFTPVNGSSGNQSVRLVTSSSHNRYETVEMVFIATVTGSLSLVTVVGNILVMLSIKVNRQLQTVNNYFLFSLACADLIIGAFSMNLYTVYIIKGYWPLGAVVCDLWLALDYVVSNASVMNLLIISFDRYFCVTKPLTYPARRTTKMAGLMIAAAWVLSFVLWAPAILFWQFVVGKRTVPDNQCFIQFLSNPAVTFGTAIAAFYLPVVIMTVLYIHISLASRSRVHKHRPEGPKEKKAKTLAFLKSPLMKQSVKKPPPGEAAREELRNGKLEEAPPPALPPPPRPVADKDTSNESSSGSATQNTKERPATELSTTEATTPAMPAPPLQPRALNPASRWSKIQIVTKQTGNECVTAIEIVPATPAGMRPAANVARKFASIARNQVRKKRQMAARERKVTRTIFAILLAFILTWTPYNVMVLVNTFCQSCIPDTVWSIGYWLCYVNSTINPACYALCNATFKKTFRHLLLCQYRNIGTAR
Chain of Dual specificity protein phosphatase 6 (Homo sapiens) (Q16828 whole entry, looked up): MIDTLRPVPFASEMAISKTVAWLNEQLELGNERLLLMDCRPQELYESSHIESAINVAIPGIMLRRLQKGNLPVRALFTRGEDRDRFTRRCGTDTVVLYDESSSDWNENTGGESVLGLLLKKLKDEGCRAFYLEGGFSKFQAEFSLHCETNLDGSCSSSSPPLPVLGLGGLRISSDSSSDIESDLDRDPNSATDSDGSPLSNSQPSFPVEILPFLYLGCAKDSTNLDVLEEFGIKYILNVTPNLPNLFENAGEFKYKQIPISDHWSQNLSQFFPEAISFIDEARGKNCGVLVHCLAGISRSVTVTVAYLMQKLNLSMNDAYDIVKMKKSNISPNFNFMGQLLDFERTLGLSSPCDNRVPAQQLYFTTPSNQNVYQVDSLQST

Turning to `COc1ccc(-c2nc(CS(=O)CC(=O)N3CCc4ccccc4C3)c(C)o2)cc1` (stereo not drawn), the normalised thallium flux (F/F0 slope) in test [1] was 0.00722 (inactive). For the same compound, the normalized thallium flux in the test “PubChem AID 1714” is 0.00429 (inactive); in [2] it was 0.0225 (active). For the same compound, in [3], the thallium flux rate (normalised fluorescence) is 0.00707 (inactive). In addition, the raw Tl+ flux slope (below DMSO = inhibition, above = activation) in test [4] was 0.0124 (active). Further, the thallium flux slope in [5] is 0.00907 (inactive).

In the case of `C/C(=N\NC(=S)Nc1ccc(C)cc1)c1cc2ccccc2o1`, in test [1], the normalised thallium flux (F/F0 slope) was 0.00692 (inactive). Moreover, the normalized thallium flux was 0.0677 (active) in the test “PubChem AID 1714” and 0.0558 (active) in [2]. The thallium flux rate (normalised fluorescence) in [3] was 0.0375 (active). The raw Tl+ flux slope (below DMSO = inhibition, above = activation) in test [4] is 0.0575 (active). Moreover, in test [5], the thallium flux slope was 0.0352 (active).

Turning to `O=[N+]([O-])c1ccccc1/C=N/n1c(COc2ccccc2)n[nH]c1=S`, in [1], the normalised thallium flux (F/F0 slope) is 0.00593 (inactive). For the same compound, the normalized thallium flux in the test “PubChem AID 1714” was 0.0786 (active); in test [2] it was 0.0297 (inactive). Further, the thallium flux rate (normalised fluorescence) in test [3] is 0.0168 (active). The thallium flux slope in test [5] was 0.0116 (active).

Take `CCOC(=O)c1c(C)[nH]c(C)c1C(=O)CSc1nc(N)cc(N)n1`: the normalised thallium flux (F/F0 slope) in [1] was 0.00797 (inactive). The normalized thallium flux in the test “PubChem AID 1714” is 0.00434 (inactive); in test [2] it was 0.0294 (inactive). In addition, the thallium flux rate (normalised fluorescence) in test [3] was 0.00758 (inactive). Moreover, the raw Tl+ flux slope (below DMSO = inhibition, above = activation) in [4] is 0.0193 (inactive). In addition, in test [5], the thallium flux slope was 0.0105 (inactive).

As to `CCCn1c(=S)[nH]c2ccc(C(F)(F)F)cc21`, the normalised thallium flux (F/F0 slope) in [1] was 0.00727 (inactive). Moreover, the figures for the normalized thallium flux (in “PubChem AID 1714”; in test [2]) were 0.0987 (active) and 0.0617 (active), respectively. In addition, in test [3], the thallium flux rate (normalised fluorescence) is 0.0842 (active). The raw Tl+ flux slope (below DMSO = inhibition, above = activation) in [4] is 0.0775 (active). Further, in test [5], the thallium flux slope is 0.0576 (active).

As to `CCNCc1cc2cc(C)ccc2[nH]c1=O`, the cell count in [6] turned out to be 596. In addition, the inhibition in test [6] is -5.2% (inactive); in test [8], -107% (inactive); in test [10], 2.71% (inactive); in [15], 9.6% (inactive); in test [16], 3.24% (inactive); in test [17], 16.9% (inactive). Besides, in test [7], the inhibition of aggregation is 1.8% (inactive). In addition, the values for the nuclei count in test [7] and in [8] were 118% and 132%, respectively. The z-score is 0.581 in test [9] (measured here: cell density z-score); -1.49 in [9] (measured here: nuclear c-Myc green intensity z-score); -1.38 in test [9] (measured here: nuclear pErk red intensity z-score, stronger effect = higher value). Besides, the results for the fluorescence slope in test [11] and in test [13] were -0.515 (inactive) and 0.00569 (inactive), respectively. The NADPH fluorescence slope in [12] is -4.8e-05 (inactive). In test [14], the compound was called inactive. Also, in test [1], the normalised thallium flux (F/F0 slope) was 0.00875 (inactive). Further, the normalized thallium flux in the test “PubChem AID 1714” was 0.00485 (inactive); in [2], 0.034 (inactive). Besides, the thallium flux rate (normalised fluorescence) in [3] is 0.00817 (inactive). The raw Tl+ flux slope (below DMSO = inhibition, above = activation) in test [4] is 0.0185 (inactive). In test [5], the thallium flux slope is 0.0111 (inactive).

Consider `O=C(Nc1nnc(C2COc3ccccc3O2)o1)c1ccc(F)cc1` (stereo not drawn), for which the normalised thallium flux (F/F0 slope) in [1] is 0.0197 (active). Also, the normalized thallium flux in “PubChem AID 1714” was 0.06 (active); in test [2] it was 0.032 (inactive). Further, the thallium flux rate (normalised fluorescence) in [3] was 0.0287 (active). Moreover, the raw Tl+ flux slope (below DMSO = inhibition, above = activation) in [4] is 0.0495 (active). Further, in test [5], the thallium flux slope is 0.0126 (active).

In the case of `CC(=O)NNC(=O)c1csc(Cc2c(Cl)sc3ccc(Cl)cc23)n1`, in [1], the normalised thallium flux (F/F0 slope) is 0.00965 (inactive). Also, the normalized thallium flux in “PubChem AID 1714” was 0.0419 (active); in [2], 0.0308 (inactive). The thallium flux rate (normalised fluorescence) in test [3] is 0.0146 (active). In addition, the thallium flux slope in test [5] was 0.0112 (active).
